High-throughput results: PubChem, several laboratories
V-ATPase pHluor: regulators of yeast V-ATPase proton pumping, primary screen, pHLuorin cytosolic pH fluorescence. AID 504577, 2011. S. cerevisiae. response, % at 10 µM. 350,000 compounds, 0.37% hits; in the data active means response mostly above about 7.3%, no sharp cut-off; inactive means mostly below about 5.4%; further: actives read high
TIM10 inh: growth inhibitors of isogenic TIM10 control yeast, primary screen, counter-screen for tim10-1 yeast inhibitor project, luminescence, uHTS; S. cerevisiae TIM10 strain growth, BacTiter-Glo luminescence, 24 h; 330,000 compounds, 1.4% hits; inhibition, % at 10 µM;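 active means inhibition of 40% or more at the single tested concentration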;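 further: wild-type TIM10 isogenic control strain grown at permissive 25 °C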
PfHsp90 set2: growth inhibition of PfHsp90-expressing yeast, primary screen, antimalarial PfHsp90 inhibitor project, S. cerevisiae, BacTiter-Glo luminescence, single point, set 2 | inhibition, % at 9.4 µM | 310,000 compounds, 0.32% hits | AID 504621, 2011 | BacTiter-Glo ATP, 48 h; yeast lacking PDR1 and PDR3 efflux regulators;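 active means every replicate shows inhibition above about 80%, whatever the replicate mean, limit read from the data; inconclusive means mean inhibition reaches the set limit but some replicate falls short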;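 further: 0% = DMSO neutral controls and 100% = 20 µM radicicol positive controls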
SKKanGAS inh: S. pyogenes SKKanGAS growth inhibitors in kanamycin, primary screen, streptokinase expression inhibitor project, SKKanGAS strain, BacTiter-Glo luminescence. inhibition, % at 7.5 µM. 6 h. 300,000 compounds, 1.3% hits;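 active means mean replicate score, as percent of positive control median, at least 50; inconclusive means mean below 50 but one replicate at or above 50; inactive means mean and every replicate below 50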;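 further: strain carries kanamycin resistance gene driven by streptokinase promoter and grows in 40 µg/ml kanamycin; loss of luminescence reflects streptokinase promoter inhibition or plain growth inhibition; 0% = median of DMSO wells and 100% = positive control at its reference dose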
tim10-1 inh: growth inhibitors of tim10-1 mutant yeast, primary screen, luminescence, uHTS. inhibition, % at 20 µM. 330,000 compounds, 2.2% hits. S. cerevisiae tim10-1 ts strain growth, BacTiter-Glo, 24 h. AID 463190, 2010;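 active means inhibition of at least 40%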;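 further: mutant grown at 25 °C; 0% = DMSO wells with yeast and 100% = wells holding no yeast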
tim23-1 inh: growth inhibitors of tim23-1 mutant yeast, primary screen, luminescence, uHTS. 330,000 compounds, 1.3% hits. inhibition, % at 20 µM. S. cerevisiae tim23-1 growth, BacTiter-Glo luminescence, 24 h;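 active means growth inhibition of the mutant yeast at or above 50%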;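 further: temperature-sensitive mutant grown at 25 °C; plate controls were DMSO-treated mutant yeast for no effect and medium wells lacking yeast for full effect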
TIM10 conf: growth inhibitors of wild-type TIM10 yeast, confirmation, counter-screen for tim10-1 synthetic lethality project, single concentration, luminescence, S. cerevisiae | shares compounds with TIM10 inh | 4,600 compounds, 63% hits | S. cerevisiae tim10 strain growth, BacTiter-Glo luminescence, 24 h | inhibition, % at 10 µM;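 active means inhibition of yeast growth at or above a set limit in either of two replicates at 10 µM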;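 further: this counterscreen used the strain with wild-type TIM10; 0% = yeast with DMSO and 100% = medium wells lacking yeast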
* marks the source's active call; other numbers are inactive results; ? = inconclusive; / = no result shown. Rows were chosen to be rich in hits. Some 4.6% of all compounds tested hit in one or more screens of this group.

SMILES	V-ATPase pHluor	TIM10 inh	PfHsp90 set2	SKKanGAS inh	tim10-1 inh	tim23-1 inh	TIM10 conf
COc1ccccc1C(=O)NCCC(=O)NNC(=O)c1ccccc1O	0	96*	1	-4	-3	8	-8
Cc1cccc(COc2ccc(/C=N/NC(=O)c3nnn(-c4nonc4N)c3CN3CCCCC3)cc2)c1	1	42*	11	11	-2	-15	-2
CN1c2ccccc2-c2nc3ccccc3n2C1c1ccccn1 (stereo not drawn)	1	43*	4	3	24	-2	10
CCC(=O)N(c1nnc(SCC(=O)Nc2ccc(N3CCOCC3)cc2)s1)C1CC1	7	-17	-14	/	-10	-8	/
COc1ccccc1-n1c(=O)c(C#N)c(-c2ccc([N+](=O)[O-])cc2)c2cc(C(=O)c3cc(F)ccc3O)cnc21	2	13	-9	15	16	16	/
Cc1cc(C)cc(NC(=O)C2(c3ccccc3)CC2(Cl)Cl)c1 (stereo not drawn)	-4	41*	-31	19	37	38	40*
COc1ccc(NC(=S)N/N=C2\CC(C)(C)Oc3ccc(O)cc32)cc1	-3	41*	-27	7	35	16	-11
CCOC(=O)C1(Cc2ccc(OC)cc2)CCN(C(=O)c2cc(C)on2)CC1	-1	5	11	11	11	14	/
CCCCN1C(=O)N(CCc2ccc(F)cc2)S(=O)(=O)c2cc(C(F)(F)F)ccc21	1	-5	1	/	7	29	/
O=c1oc2c3c4c(cc2c2c1CCC2)OCCN4CCC3	-1	41*	-18	/	34	39	2
O=C(Nc1nccs1)c1ccc2nccnc2c1	0	41*	-8	-5	24	40	39*
CC(=O)N1CCN(C(=O)c2cc(S(=O)(=O)Nc3ccc(S(C)(=O)=O)cc3)ccc2Cl)CC1	-2	14	17	2	21	-3	/
COc1ccccc1C(=O)OCc1c(-c2ccccc2)ncc2ccccc12	3	15	-24	/	24	43	/
COc1ccc(-c2n(Cc3ccccc3)c3ccccc3[n+]2Cc2ccccc2)cc1	2	25	-2	-6	19	22	/
COc1ccc(/C=C/C(=O)Nc2ccc(NC(C)=O)cc2)cc1S(=O)(=O)N1CCOCC1	1	96*	-14	10	10	3	-18
CCNC(=O)CSc1nnc(-c2ccccc2Br)n1-c1cccc(C(F)(F)F)c1	4	47*	16	5	23	-2	6
CC(C)(C)OC(=O)C[C@H]1C/C=C\C[C@@H](CC(=O)N(CCO)Cc2ccccc2)C(=O)N[C@H](Cc2c[nH]c3ccccc23)COC1=O	-5	-6	-2	/	-9	-3	/
CCOC(=O)c1c(SCCN2CCCCC2)n(-c2ccccc2)c(=S)n(-c2ccccc2)c1=O	-3	/	14	/	/	/	/
CCN(C(=O)Cn1c(=O)n2nc(CCn3nc(C)cc3C)nc2c2ccccc21)c1cccc(C)c1	2	48*	-14	/	36	44	45*
CCCOC(=O)c1ccc(NC(=O)c2ccoc2C)cc1	-3	-2	22	5	-1	10	/
Cc1sc2nc(CN3CCOCC3)nc(N3CCN(S(=O)(=O)c4ccccc4)CC3)c2c1C	3	1	/	/	15	15	/
O=C(Cn1cnc2ccccc21)OCC(=O)N1CCCCC1	2	-4	/	/	-5	-7	/
Cc1ccc(C(=O)N2CC3(C(C)C)CN(C(=O)c4ccc(C)cc4)CC(C(C)C)(C2)C3=O)cc1	-1	44*	-9	3	38	20	5
CN(C)NC(=S)NC1CCS(=O)(=O)C1 (stereo not drawn)	1	0	3	-4	-5	-8	/
Cc1cccc(-c2nc(=S)c3c(o2)CCCC3)c1	-3	44*	/	-1	24	35	33*
SMILES	V-ATPase pHluor	TIM10 inh	PfHsp90 set2	SKKanGAS inh	tim10-1 inh	tim23-1 inh	TIM10 conf
Cc1ccc(NC(=O)C/C(N)=N/OC(=O)Nc2cccc(C)c2)cc1	2	42*	-8	/	40	16	28
CC(=O)OCCCN1C(=O)c2cccc3cc(Br)cc(c23)C1=O	/	61*	/	-2	-9	22	1
O=c1oc(-c2cccc(Cl)c2)nc2c1cnn2-c1ccccc1	2	34	-24	-2	24	46	/
O=C(CSc1n[nH]c(-c2cccs2)n1)N1CCCc2ccccc21	-1	-3	/	1	17	34	/
CC1CCN(S(=O)(=O)c2cc(F)ccc2CN2C(=O)c3cccnc3C2=O)CC1	4	11	28	-2	35	32	/
O=C(Nc1ccc(NC(=O)c2ccccc2F)cc1)c1cccs1	3	45*	/	/	-18	47	26
O=C(/C=C/c1cn(CC(O)CN2CCCCC2)c2ccccc12)c1ccccc1 (stereo not drawn)	-2	/	3	-7	/	/	/
C/C(=N\Nc1nc(N2CCCCC2)nc(N2CCOCC2)n1)c1cccs1	-2	5	2	1	7	11	/
C=CCn1c(N/N=C/c2ccc(O)cc2)nc2ccccc2c1=O	3	45*	5	5	38	43	32*
COc1ccc(Cc2noc(=O)[nH]2)cc1	-1	/	/	/	/	/	/
C=CCN1C(=O)c2ccc(C(=O)N(CCOC)c3c(N)n(CCCC)c(=O)[nH]c3=O)cc2C1=O	1	-4	/	-1	13	26	/
CC(C)c1ccc(S(=O)(=O)N2CCN(C(=O)C3=COCCO3)CC2)cc1	1	97*	-10	/	5	10	1
Cc1cccc(C)c1N=C1NN=C(c2ccccc2F)CS1	-2	31	-25	11	25	21	/
O=C(Nc1ccc(Cl)cc1)N1CCC(c2nc(-c3ccccc3Cl)no2)CC1	-1	48*	-12	35	30	-6	19
Cc1cc(F)ccc1S(=O)(=O)N1CCCOC1CNC(=O)C(=O)NCc1ccncc1 (stereo not drawn)	-1	1	-5	2	-7	-3	/
COc1ccc(-c2n[nH]c(C)c2-c2ccc(Cl)cc2)c(O)c1OC	-4	42*	/	8	23	19	33*
CNC(=O)c1ccc(Nc2nc(-c3ccccc3)nc3ccccc23)cc1	0	40*	-8	-7	30	30	28
